Measurements reported in PubChem BioAssay (EPA / NIEHS).
“And” between values parts separate entries of the source, which are not always exact repeats. Identical values can stand only once. Records with an inconclusive call do not appear. Where a structure was tested more than once in an assay, its records may differ in their call. The source made the active and inactive calls. Rule for the calls, unless noted: active = hit-call score of the fitted dose curve at least 0.9, where 1 is the maximum; inactive = score below 0.9.

Tests used:
[1] = APR_HepG2_CellCycleArrest_24hr: Apredica 24-hour HepG2 Assay for Cell Cycle Arrest (AID 2282905); conditions: imaging, actives raise or lower the signal;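 note: cell cycle arrest scored as ratio of 2N to 4N nuclear DNA content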
How it was run: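 HepG2 cells were exposed to compounds at 0.39–200 uM (ten concentrations, duplicate) in 0.5% v/v DMSO for 24 hr. After formaldehyde fixation and Triton permeabilization, Hoechst 33342-stained nuclei were imaged at 20x; DNA content was quantified, with bidirectional fitting against DMSO.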

[2] = APR_HepG2_CellLoss_24hr: Apredica 24-hour HepG2 Assay for Cell Loss (AID 2282908); conditions: high-content imaging;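 for AC50: fit in both directions so a hit may be cell loss or gain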
How it was run: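 Compounds were tested at 0.39–200 uM in duplicate with 0.5% v/v DMSO final. Cells were then fixed in 3.7% formaldehyde, Hoechst 33342 nuclei were imaged at 20x by HCS, and cell number was fitted bidirectionally against DMSO.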

[3] = APR_HepG2_MicrotubuleCSK_24hr: Apredica 24-hour HepG2 Assay for Microtubule CSK Stabilty (AID 2282909); conditions: HepG2 microtubule cytoskeleton imaging, actives raise or lower the signal
How it was run: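 HepG2 cells exposed 24 h to compounds at 0.39–200 uM (duplicate, 0.5% v/v DMSO final), then fixed, permeabilized and immunostained for alpha-tubulin with Hoechst 33342. Cytoskeleton imaged at 20x; bidirectional fit versus DMSO baseline.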

[4] = APR_HepG2_MitoMembPot_24hr: Apredica 24-hour HepG2 Assay for Mitochondrial Membrane Potential (AID 2282911); conditions: imaging, actives raise or lower the signal
How it was run: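 HepG2 human liver cells were exposed 24 hr to compounds at 0.39–200 uM (final DMSO 0.5% v/v) in duplicate. MitoTracker Red CMXRos (250 nM, 30 min) was loaded before formaldehyde fixation; fluorescence was imaged by ArrayScan HCS and fitted bidirectionally versus DMSO.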

[5] = APR_HepG2_MitoMass_24hr: Apredica 24-hour HepG2 Assay for Mitochondrial Mass (AID 2282912); conditions: high-content imaging, actives raise or lower the signal
How it was run: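 Human HepG2 liver cells were exposed for 24 hr to compounds at 0.39–200 uM (duplicates, 0.5% v/v DMSO final). They were stained live with 250 nM MitoTracker Red CMXRos for 30 min, fixed in 3.7% formaldehyde, and imaged by HCS fluorescence; signals were fitted bidirectionally against DMSO.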

[6] = APR_HepG2_CellCycleArrest_72hr: Apredica 72-hour HepG2 Assay for Cell Cycle Arrest (AID 2282914); conditions: high-content imaging, actives raise or lower the signal
How it was run: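 HepG2 cells were exposed to compounds at 0.39–200 uM (0.5% v/v DMSO final, duplicates) for 72 hr, fixed in 3.7% formaldehyde, permeabilized and stained with Hoechst 33342. Nuclear DNA content was quantified by high-content imaging; gain or loss of signal was fitted bidirectionally against DMSO.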

[7] = APR_HepG2_CellLoss_72hr: Apredica 72-hour HepG2 Assay for Cell Loss (AID 2282915); conditions: high-content imaging
How it was run: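 HepG2 cells were exposed for 72 hr to compounds at 0.39–200 uM (ten concentrations, duplicate) in 0.5% v/v final DMSO. Nuclei were stained with Hoechst 33342 after 3.7% formaldehyde fixation, imaged at 20x, and counted; fits bidirectional versus DMSO.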

[8] = APR_HepG2_P-H2AX_72hr: Apredica 72-hour HepG2 Assay for H2AX Phosphorylation (AID 2282916); conditions: imaging, actives raise or lower the signal;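 note: phospho-histone H2A.x immunostain intensity per cell marking DNA damage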
How it was run: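 HepG2 human liver cells were exposed for 72 hr to compounds at 0.39–200 uM (10 concentrations, duplicate per plate) in 0.5% v/v DMSO. Fixed, permeabilized cells were immunolabeled for phospho-histone H2A.x with Hoechst 33342 and imaged by HCS fluorescence; bidirectional fit versus DMSO.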

[9] = APR_HepG2_MitoticArrest_72hr: Apredica 72-hour HepG2 Assay for Mitotic Arrest (AID 2282918); conditions: high-content imaging, actives raise or lower the signal
How it was run: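 HepG2 cells were exposed for 72 hr to compound at 0.39–200 uM (10 concentrations, duplicate) in 0.5% v/v DMSO, fixed in 3.7% formaldehyde, immunostained for phospho-histone H3 with Hoechst 33342 and imaged by high-content fluorescence; bidirectional fits versus DMSO.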

[10] = APR_HepG2_MicrotubuleCSK_72hr: Apredica 72-hour HepG2 Assay for Microtubule CSK Stabilty (AID 2282919); conditions: HepG2 microtubule cytoskeleton, high-content imaging, actives raise or lower the signal
How it was run: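 HepG2 human liver cells were dosed for 72 h at ten concentrations from 0.39 to 200 uM in duplicate (0.5% v/v DMSO final). Fixed, permeabilized cells were immunostained for alpha-tubulin (Cy5) with a Hoechst counterstain and imaged at 20x.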

[11] = APR_HepG2_P-H2AX_24hr: Apredica 24-hour HepG2 Assay for H2AX Phosphorylation (AID 2282920); conditions: high-content imaging, actives raise or lower the signal
How it was run: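 HepG2 human liver cells were exposed for 24 hr to compounds at 0.39–200 uM in duplicate, with 0.5% v/v DMSO final. Fixed cells were immunostained for phospho-histone H2A.x plus Hoechst 33342, imaged by HCS fluorescence, and fitted bidirectionally against DMSO.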

[12] = APR_HepG2_StressKinase_72hr: Apredica 72-hour HepG2 Assay for Stress Kinase (AID 2282921); conditions: HepG2 stress kinase (phospho-c-Jun) imaging, actives raise or lower the signal
How it was run: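 Cells were exposed for 72 h to ten concentrations (0.39–200 uM, duplicate) at 0.5% v/v DMSO final, then fixed with 3.7% formaldehyde, permeabilized and immunostained for phospho-c-Jun (Cy3 secondary) with Hoechst nuclear counterstain.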

[13] = APR_HepG2_StressKinase_24hr: Apredica 24-hour HepG2 Assay for Stress Kinase (AID 2282922); conditions: HepG2 stress kinase (phospho-c-Jun) imaging, actives raise or lower the signal
How it was run: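 HepG2 cells exposed 24 hr to compound at 0.39–200 uM (10 concentrations, duplicate), 0.5% v/v DMSO final. Fixed in 3.7% formaldehyde, permeabilized with Triton X-100, immunolabeled for phospho-c-Jun with Hoechst 33342; HCS fluorescence imaging, bidirectional fit versus DMSO.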

[14] = APR_HepG2_MitoMass_72hr: Apredica 72-hour HepG2 Assay for Mitochondrial Mass (AID 2282924); conditions: high-content imaging, actives raise or lower the signal;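 note: MitoTracker Red CMXRos stain intensity per cell imaged as mitochondrial mass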
How it was run: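 HepG2 cells were exposed for 72 hr to compounds at 0.39–200 uM (ten concentrations, duplicate, 0.5% v/v DMSO final). Live cells were stained with 250 nM MitoTracker Red CMXRos for 30 min, then fixed in 3.7% formaldehyde and imaged by HCS fluorescence.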

[15] = ATG_CRE_CIS: Attagene CIS-FACTORIAL HepG2 Assay for human cAMP Responsive Element (CRE) binding protein 3 (AID 2282926); conditions: HepG2 CRE cis-reporter, Attagene multiplexed mRNA; actives raise or lower the signal
How it was run: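 HepG2 cells transiently transfected with a multiplexed reporter library (CRE-driven unit among them) were dosed for 24 h. Reporter mRNA was quantified by RT-PCR, fluorescent labelling, HpaI digestion and capillary electrophoresis, with bidirectional fitting against DMSO baseline.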

[16] = molecular target: CCAAT/enhancer-binding protein beta (Homo sapiens) (UniProt P17676); experiment: ATG_C_EBP_CIS: Attagene CIS-FACTORIAL HepG2 Assay for human CCAAT/Enhancer Binding Protein (C/EBP) beta (AID 2282927); conditions: HepG2 Attagene cis-factorial transcription factor reporter; actives raise or lower the signal
Chain of CCAAT/enhancer-binding protein beta (Homo sapiens) (P17676 whole entry, looked up): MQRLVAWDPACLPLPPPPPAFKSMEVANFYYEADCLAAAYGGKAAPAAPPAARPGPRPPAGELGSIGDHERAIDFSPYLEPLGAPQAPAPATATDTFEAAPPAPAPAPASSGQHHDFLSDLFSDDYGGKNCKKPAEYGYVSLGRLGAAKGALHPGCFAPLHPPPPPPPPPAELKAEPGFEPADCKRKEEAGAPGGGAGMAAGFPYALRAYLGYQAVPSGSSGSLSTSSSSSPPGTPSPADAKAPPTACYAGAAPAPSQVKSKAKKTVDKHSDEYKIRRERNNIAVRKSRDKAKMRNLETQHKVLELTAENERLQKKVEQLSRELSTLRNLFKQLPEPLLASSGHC
How it was run: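 Following a 24 h incubation with test chemical, transfected HepG2 cells yielded RNA whose reporter transcripts were quantified by RT-PCR and fluorescent capillary electrophoresis, with DMSO serving as baseline for bidirectional fitting.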

[17] = ATG_CMV_CIS: Attagene CIS-FACTORIAL HepG2 Assay for human CMV (Internal Marker) (AID 2282928); conditions: HepG2 CMV promoter reporter, transcription factor profiling; actives raise or lower the signal;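 note: endpoint acts as a background internal control marker rather than a target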
How it was run: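 HepG2 cells transiently transfected with multiple cis-regulated reporter units; 24 h compound exposure. Reporter mRNA quantified by RT-PCR, 6-FAM primer-extension labeling, HpaI digestion and capillary electrophoresis; bidirectional fitting against DMSO baseline.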

[18] = ATG_DR4_LXR_CIS: Attagene CIS-FACTORIAL HepG2 Assay for human Liver X Receptor (LXR), DR4 submotif (AID 2282929); conditions: HepG2 Attagene DR4 cis-reporter, mRNA transcription; actives raise or lower the signal
How it was run: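 HepG2, transient MRTU transfection, cis-element (DR4) promoter; 24 h compound exposure; total RNA → oligo(dT) RT → PCR → 6-FAM primer extension → HpaI cut → CE. Gain/loss vs DMSO, bidirectional fit.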

[19] = molecular target: Aryl hydrocarbon receptor (Homo sapiens) (UniProt P35869); experiment: ATG_Ahr_CIS: Attagene CIS-FACTORIAL HepG2 Assay for human Aryl Hydrocarbon Receptor (Ahr) (AID 2282930); conditions: HepG2 AhR cis-factorial reporter transcription; actives raise or lower the signal
Chain of Aryl hydrocarbon receptor (Homo sapiens) (P35869 whole entry, looked up): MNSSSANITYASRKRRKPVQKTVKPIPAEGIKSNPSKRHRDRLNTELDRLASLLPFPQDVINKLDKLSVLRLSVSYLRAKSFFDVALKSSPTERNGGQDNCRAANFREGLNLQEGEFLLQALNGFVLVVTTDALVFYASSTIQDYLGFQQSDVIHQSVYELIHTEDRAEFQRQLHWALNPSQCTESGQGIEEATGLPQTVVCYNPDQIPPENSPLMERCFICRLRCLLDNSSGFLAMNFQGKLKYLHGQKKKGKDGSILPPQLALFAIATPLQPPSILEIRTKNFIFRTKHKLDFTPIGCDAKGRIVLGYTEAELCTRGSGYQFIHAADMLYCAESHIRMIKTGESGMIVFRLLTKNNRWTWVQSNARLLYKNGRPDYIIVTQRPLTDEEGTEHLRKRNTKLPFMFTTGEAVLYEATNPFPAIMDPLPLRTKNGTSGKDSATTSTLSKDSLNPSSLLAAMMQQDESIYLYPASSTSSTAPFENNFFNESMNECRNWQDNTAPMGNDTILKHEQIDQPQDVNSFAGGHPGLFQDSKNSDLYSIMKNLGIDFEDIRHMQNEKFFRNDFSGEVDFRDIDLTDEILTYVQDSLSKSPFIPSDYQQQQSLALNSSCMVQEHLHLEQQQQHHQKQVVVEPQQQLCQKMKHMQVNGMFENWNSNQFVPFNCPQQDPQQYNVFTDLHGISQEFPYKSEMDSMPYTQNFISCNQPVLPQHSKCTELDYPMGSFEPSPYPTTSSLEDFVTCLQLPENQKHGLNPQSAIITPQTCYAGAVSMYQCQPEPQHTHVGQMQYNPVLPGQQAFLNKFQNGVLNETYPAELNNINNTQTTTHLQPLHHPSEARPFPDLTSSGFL
How it was run: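 Values derive from bidirectional fitting against DMSO negative control. Underlying signal: cis-element reporter mRNA in transiently transfected HepG2, harvested 24 h post-dose and measured by RT-PCR plus capillary electrophoresis.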

[20] = ACEA_ER_80hr: ACEA Biosciences xCELLigence Real-Time Cell Analysis on Estrogen Receptor Agonism for Proliferation (AID 2282667; active = hit-call score of the fitted dose curve at least 0.9, where 1 is the maximum); conditions: T47D proliferation, impedance (xCELLigence), 80 h
How it was run: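 T47D human breast cells were seeded on electrode plates, monitored overnight, then exposed continuously to compounds in eight-point 1:4 dilutions from 100 uM (max 0.5% DMSO). Impedance-based growth was read at 80 h, fitted upward relative to DMSO.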

Measured: AC50

CC12CC1(C)C(=O)N(c1cc(Cl)cc(Cl)c1)C2=O (stereo not drawn)
not listed: [20]
inactive: all other assays above

Cc1ccccc1N
not listed: [20]
inactive: all other assays above

CCC(C)(C)c1ccc(O)c(C(C)(C)CC)c1
inactive: [3] | [5] | [8] | [10] | [12] | [13] | [15] | [16] | [19]
active: [1] 28.1 µM | [2] 40.5 µM | [4] 29.7 µM | [6] 13.9 µM | [7] 37.4 µM | [9] 59.4 µM | [11] 39.3 µM | [14] 82.5 µM | [17] 11.1 µM | [18] 4.91 µM

CCOP(=S)(OCC)SCSP(=S)(OCC)OCC
inactive: [20] | [16] | [18] | [19]

CC(=[OH+])/C=C(/C)[O-].CC(=[OH+])/C=C(/C)[O-].CC(=[OH+])/C=C(/C)[O-].[Al]
inactive: [20] | [16] | [18] | [19]

O=C(O)C(Cl)(Cl)Cl
inactive: [1] | [2] | [3] | [4] | [5] | [6] | [7] | [8] | [9] | [10] | [11] | [12] | [13] | [14] | [15] | [16] | [18]
active: [2] 100 µM | [4] 101 µM | [5] 161 µM | [6] 171 µM | [7] 110 µM | [9] 114 µM | [11] 106 µM | [14] 162 µM

O=c1[nH]c(=O)[nH]c(=O)[nH]1
active: [4] 61.3 µM
not listed: [20]
inactive: all other assays above

NC(=O)O
active: [1] 10.7 µM | [2] 6.38 µM | [3] 12.2 µM | [4] 0.205 µM | [5] 59.3 µM | [6] 12.2 µM | [7] 3.92 µM | [8] 4.73 µM | [9] 4.17 µM | [10] 3.05 µM | [11] 9.46 µM | [12] 3.02 µM | [13] 4.39 µM
inactive: [14] | [15] | [16] | [17] | [18] | [19]

O=C(O)C(F)(F)C(F)(F)C(F)(F)C(F)(F)C(F)(F)C(F)(F)C(F)(F)C(F)(F)C(F)(F)C(F)(F)F
active: [1] 68.4 µM | [2] 83.1 µM | [3] 56.7 µM | [5] 76.3 µM | [6] 68.8 µM | [7] 83.3 µM | [8] 90.6 µM | [9] 66.5 µM | [11] 71.5 µM | [13] 73.8 µM | [14] 72.9 µM | [16] 172 µM | [18] 24.6 µM and 13.1 µM
inactive: [4] | [10] | [12] | [15] | [16] | [19]

C[C@@H]1C[C@@H]([C@H](O)CC2CC(=O)NC(=O)C2)C(=O)[C@@H](C)C1
active: [1] 1.19 µM | [2] 0.465 µM | [6] 7.46 µM | [7] 0.415 µM | [9] 0.564 µM | [10] 1.11 µM | [16] 1.31 µM [middle of 4 runs]
not listed: [15] | [17] | [18] | [19] | [20]
inactive: all other assays above

C=C(C)C(=O)[O][Sn]([CH2]CCC)([CH2]CCC)[CH2]CCC
active: [2] 0.773 µM | [5] 0.226 µM | [6] 0.188 µM | [7] 0.228 µM | [8] 0.0519 µM | [9] 0.0391 µM | [11] 0.159 µM | [14] 0.395 µM | [17] 0.288 µM
inactive: [1] | [3] | [4] | [10] | [12] | [13] | [16] | [18] | [19]

CC(C)(C)c1cc(O)ccc1O
active: [2] 125 µM | [4] 114 µM | [5] 151 µM | [7] 144 µM | [14] 108 µM | [16] 79.7 µM | [17] 64.7 µM | [18] 24.9 µM | [19] 1.85 µM
inactive: [1] | [3] | [6] | [8] | [9] | [10] | [11] | [12] | [13]
